MCL1-BIM inh – MCL1-BIM-BH3 interaction inhibition (human) | 320,000 compounds, 0.68% hits | Q07820 | inhibition, % at 10.9 µM | GST-MCL1 / FITC-Bim-BH3 fluorescence polarization;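 active = inhibition above the mean inhibition of all tested compounds plus 3 SD, set per campaign, cut at about 40% in these data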;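 also: 0% = DMSO wells and 100% = unlabeled Bim-BH3 peptide control; higher means more loss of mP so more displacement of Bim peptide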
Mcl-1 Bim block – human Bim-Mcl-1 interaction inhibition; Q07820; Bead-based flow cytometry, Bim peptide-Mcl-1 binding; inhibition, % at 10 µM; 190,000 compounds, 0.1% hits; AID 1009; in the data active = inhibition above about 40%;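 also: 0% = no compound tracer wells and 100% = peptide blocker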
Mcl1 Bid PPI – Mcl-1/Bid interaction inhibition | Q07820 | TR-FRET Mcl-1/Bid-Dy647 peptide binding, 1536-well | inhibition, % at 21.7 µM | 220,000 compounds, 0.97% hits;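 active = compounds that cut the binding signal by more than half at the single screening dose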;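 also: His-tagged Mcl-1 with europium anti-His antibody binding Bid BH3 peptide; 0% = Mcl-1 plus peptide wells and 100% = peptide-only wells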
14-3-3 Bad inh – disrupts binding of bovine 14-3-3 zeta to phospho-Bad peptide | P63103 | TR-FRET 14-3-3zeta/Dy647-pBad peptide displacement, 1 h | inhibition, % at 21.7 µM | 220,000 compounds, 0.71% hits | AID 781;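 active = inhibition above about 70%, limit read from the data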;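 also: 0% = full 14-3-3 plus peptide FRET controls and 100% = background without 14-3-3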
Target sequence (P63103 whole entry, looked up): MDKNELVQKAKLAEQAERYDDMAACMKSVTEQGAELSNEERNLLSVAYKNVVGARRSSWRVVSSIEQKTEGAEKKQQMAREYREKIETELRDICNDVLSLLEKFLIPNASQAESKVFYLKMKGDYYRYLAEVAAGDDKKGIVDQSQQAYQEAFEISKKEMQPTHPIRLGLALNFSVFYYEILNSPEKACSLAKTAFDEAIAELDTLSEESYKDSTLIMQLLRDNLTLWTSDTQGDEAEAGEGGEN
Mcl1 Noxa PPI – Mcl-1/Noxa interaction inhibition; inhibition, % at 21.7 µM; 220,000 compounds, 1.5% hits; Q07820; AID 1022; TR-FRET Mcl-1/Noxa peptide binding, 2 h;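 active = compounds that cut the protein-peptide binding signal by more than 50% relative to plate controls in a single-dose test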;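 also: His-tagged Mcl-1 with rhodamine Noxa BH3 peptide and terbium anti-His antibody; 0% = Mcl-1 plus Noxa peptide wells and 100% = peptide-only wells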
* hit, by the source's call; nt = no result shown; + = active, no number. Most compounds without a hit are left out; they make up all but 2.5% or so of the library.

SMILES | MCL1-BIM inh | Mcl-1 Bim block | Mcl1 Bid PPI | 14-3-3 Bad inh | Mcl1 Noxa PPI
COc1cccc(N2C(=O)NC(=O)/C(=C/c3ccc4c(c3)Cc3ccccc3-4)C2=O)c1 | 2.4 | 0.0 | 9.3 | 24.9 | 41.2
N#CCCn1cc(C=C2C(=O)NC(=O)NC2=O)c(-c2ccccc2)n1 | 0.4 | 2.0 | -34.2 | 5.0 | 13.7
CC(C)N1CCN(c2ccc(O)cc2)CC1 | 22.8 | -6.0 | -66.6 | -7.7 | 54.3*
O=C1NC(=S)N(Cc2ccco2)C(=O)/C1=C\c1cccs1 | nt | 2.0 | 96.9* | 96.7* | 97.1*
CC(=O)C1C2c3ccccc3OC1(C)N=c1s/c(=C/c3cnn(C)c3)c(=O)n12 (stereo not given) | 1.4 | -2.0 | 1.0 | 0.6 | -7.8
Nc1ccc2c(c1)Cc1ccccc1-2 | -0.9 | 0.0 | -51.2 | 1.4 | 54.5*
C[C@@H]1CC[C@H]2[C@@H](C)C(=O)O[C@@H]3O[C@@]4(C)CC[C@@H]1[C@]32OO4 | -0.7 | nt | nt | nt | nt
COc1ccc(CCN(C)Cc2c(F)cccc2F)cc1OC | 10.4 | 5.0 | -43.8 | -0.8 | -7.8
CC12CN3CCN(C1)CC(C)(C3)C2=NO | -4.4 | -3.0 | -79.0 | nt | -12.1
CCOC(=O)c1cc(C(O)(C(=O)OC)C(F)(F)F)c(/N=C/N(C)C)o1 (stereo not given) | 4.4 | 0.0 | -23.3 | -14.4 | 86.2*
O=c1c2ccccc2nc(-c2ccc(Cl)cc2Cl)n1-c1nccs1 | 14.8 | -3.0 | -12.5 | -21.5 | -3.8
COc1nc(C)nc(NC(=O)NS(=O)(=O)c2ccccc2Cl)n1 | 5.1 | nt | nt | nt | nt
COc1cccc(N2CCN(Cc3cccc(Cl)c3)CC2)c1 | -2.7 | -5.0 | -19.6 | 79.8* | 19.9
Cc1ccc(N/N=C/c2c(O)n(-c3ccccc3)c(=O)[nH]c2=O)cc1 | 2.8 | -3.0 | -39.5 | -14.0 | -11.4
CN(C(=O)c1ccco1)C1(c2ccccc2Cl)CCCCC1=O (stereo not given) | -2.0 | -3.0 | -30.8 | -10.2 | 1.7
O=C(O)CCn1cc(C=C2C(=O)NC(=S)NC2=O)c(-c2cc3ccccc3oc2=O)n1 | nt | 2.0 | 5.3 | 38.2 | 81.0*
CC(N)Cc1c[nH]c2ccc(Cl)cc12 (stereo not given) | -0.6 | nt | nt | nt | nt
COC(=O)C(O)(c1c[nH]c2ccccc12)C(F)(F)F (stereo not given) | 0.8 | -1.0 | -10.3 | -6.9 | 3.6
CCN(CC)c1ccc(/C=C/[N+](=O)[O-])cc1 | -134.5 | -2.0 | -13.7 | -8.9 | 25.6
O=C(O)CCn1cc(C=C2C(=O)NC(=S)NC2=O)c(-c2ccccc2)n1 | -10.2 | 2.0 | -52.1 | 29.3 | 61.9*
CCOc1cc2c(cc1OCC)-n1cccc1C(c1ccccc1F)NC2 (stereo not given) | -8.3 | nt | nt | nt | nt
Cc1nnc2n1-c1ccc(Br)cc1C(c1ccccc1Cl)=NC2 | 5.4 | 2.0 | -12.4 | -4.6 | 8.1
COc1cc(/C=C/[N+](=O)[O-])ccc1O | 9.2 | -4.0 | -25.3 | 8.5 | 51.3*
Cc1cccc(-n2c(-c3cccs3)nc3ccccc3c2=O)c1 | 4.2 | -1.0 | 58.1* | 71.0* | 46.4
Oc1cc2c(cc1O)[C@H]1c3ccccc3CN[C@@H]1CC2 | 27.5 | 1.0 | -1.8 | -0.4 | 6.5
SMILES | MCL1-BIM inh | Mcl-1 Bim block | Mcl1 Bid PPI | 14-3-3 Bad inh | Mcl1 Noxa PPI
COc1ccccc1/C=C1\C(=O)NC(=S)N(c2ccccc2)C1=O | 13.8 | nt | nt | nt | nt
COc1cccc(N2CCN(Cc3ccc(Cl)cc3)CC2)c1 | 5.5 | -3.0 | 0.9 | 33.5 | nt
COc1cc(OC)c(OC)cc1/C=C1/C(=O)NC(=O)N(Cc2ccccc2)C1=O | -17.9 | nt | -32.7 | -11.2 | 8.1
COc1ccc2[nH]cc(CCNCc3cccnc3)c2c1 | 5.1 | nt | nt | nt | nt
COc1ccc2[nH]c(C)c(CCNCc3cccnc3)c2c1 | 41.4* | nt | nt | nt | nt
COc1ccc(N2C(=O)/C(=C/C=C/c3ccccc3[N+](=O)[O-])C(=O)NC2=S)cc1 | nt | -1.0 | 82.6* | 45.7 | 88.6*
CN(C)[C@@H]1C(=O)C(C(N)=O)=C(O)[C@@]2(O)C(=O)C3=C(O)c4c(O)cccc4[C@@](C)(O)[C@H]3[C@H](O)[C@@H]12 | + | 3.0 | 71.7* | 89.3* | 111.3*
CCOC(=O)c1c(-n2c(C)cc(C=C3C(=O)NC(=S)NC3=O)c2C)sc2c1CCCC2 | -23.7 | -5.0 | 37.9 | -13.5 | 79.6*
COc1ccc(N2C(=O)/C(=C/c3cccs3)C(=O)NC2=S)cc1 | 5.3 | nt | 43.8 | 11.7 | 61.7*
CCC(C)N1C(=O)NC(=O)C2(Cc3c(ccc4ccccc34)N(C)C2)C1=O (stereo not given) | 12.6 | 2.0 | -104.6 | -8.5 | 58.9*

Source: PubChem
